Common to all, as to test: protein-binding microarray (PBM); PBM: ~300 nM protein, 6 mM HEPES pH 7.8, 80 mM KCl, 0.5 mM EDTA, 0.5 mM EGTA, 6% glycerol, 35 ng/ul poly-dIdC, 1% milk, 1 h, room temperature; Ap Aiptasia and Nv Nematostella (sea anemones) / Co Capsaspora / Aq Amphimedon (sponge) / Dm Drosophila / Hu human; RHD is the Rel homology domain; high values mean tight binding
Holding throughout (conditions): dsDNA, one strand shown

One assay concerns the target T1, GST-Ap-NF-kB RHD (Exaiptasia pallida (Aiptasia), UniProt A0A913YAJ5 2-422).
T1 sequence: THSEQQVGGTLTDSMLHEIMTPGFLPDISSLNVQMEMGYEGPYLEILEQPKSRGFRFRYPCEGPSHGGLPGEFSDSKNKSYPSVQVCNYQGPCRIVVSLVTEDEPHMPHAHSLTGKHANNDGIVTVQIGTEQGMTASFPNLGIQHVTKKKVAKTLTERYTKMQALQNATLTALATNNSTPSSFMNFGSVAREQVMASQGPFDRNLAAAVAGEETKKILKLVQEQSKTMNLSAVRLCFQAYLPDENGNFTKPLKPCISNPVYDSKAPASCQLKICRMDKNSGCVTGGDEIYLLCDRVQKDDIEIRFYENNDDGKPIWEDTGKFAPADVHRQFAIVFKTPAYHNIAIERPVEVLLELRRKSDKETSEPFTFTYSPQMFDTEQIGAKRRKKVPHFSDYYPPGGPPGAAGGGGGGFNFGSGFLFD

The target of assay [1] is T2, GST-Nv-NF-kB (Cys allele) (Nematostella vectensis, UniProt E5G601 2-411).
T2 sequence: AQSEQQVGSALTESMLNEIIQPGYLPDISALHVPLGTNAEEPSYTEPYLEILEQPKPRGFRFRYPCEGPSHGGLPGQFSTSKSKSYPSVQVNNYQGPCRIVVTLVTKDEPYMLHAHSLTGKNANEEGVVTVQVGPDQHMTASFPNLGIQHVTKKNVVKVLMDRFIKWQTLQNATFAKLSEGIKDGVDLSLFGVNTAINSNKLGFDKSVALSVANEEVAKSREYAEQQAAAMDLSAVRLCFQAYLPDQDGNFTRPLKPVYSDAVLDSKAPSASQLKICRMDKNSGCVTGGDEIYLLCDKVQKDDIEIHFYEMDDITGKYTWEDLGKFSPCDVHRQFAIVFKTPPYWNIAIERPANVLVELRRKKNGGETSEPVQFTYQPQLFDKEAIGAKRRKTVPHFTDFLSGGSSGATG

The next assay has as its target T3, GST-Co-NF-kB (Capsaspora owczarzaki, UniProt F1ARL5 200-546).
T3 sequence: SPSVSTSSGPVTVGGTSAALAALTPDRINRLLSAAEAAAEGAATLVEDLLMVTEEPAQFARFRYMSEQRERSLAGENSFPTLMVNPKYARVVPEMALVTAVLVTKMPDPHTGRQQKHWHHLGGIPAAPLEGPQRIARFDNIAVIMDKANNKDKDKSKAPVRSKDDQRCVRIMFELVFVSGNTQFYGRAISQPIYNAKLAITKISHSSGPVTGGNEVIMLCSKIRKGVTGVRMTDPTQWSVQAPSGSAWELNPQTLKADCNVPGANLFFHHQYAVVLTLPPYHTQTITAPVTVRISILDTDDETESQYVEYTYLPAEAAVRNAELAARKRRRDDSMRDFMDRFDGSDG

Another assay has as its target T4, GST-Dm-Relish (Drosophila melanogaster, UniProt Q94527 99-473).
T4 sequence: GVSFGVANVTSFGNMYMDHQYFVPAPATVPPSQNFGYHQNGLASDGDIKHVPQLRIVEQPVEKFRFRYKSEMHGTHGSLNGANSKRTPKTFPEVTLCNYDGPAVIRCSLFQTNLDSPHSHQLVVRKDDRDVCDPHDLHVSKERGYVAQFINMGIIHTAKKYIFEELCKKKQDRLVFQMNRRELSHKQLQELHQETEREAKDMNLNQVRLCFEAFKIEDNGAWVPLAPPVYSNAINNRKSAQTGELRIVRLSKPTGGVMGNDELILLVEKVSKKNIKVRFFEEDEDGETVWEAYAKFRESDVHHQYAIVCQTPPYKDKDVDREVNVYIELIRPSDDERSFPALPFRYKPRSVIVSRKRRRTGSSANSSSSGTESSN

The target of a further assay is T5, GST-Aq-NF-kB (Amphimedon queenslandica, UniProt A9Y5G7 2-389).
T5 sequence: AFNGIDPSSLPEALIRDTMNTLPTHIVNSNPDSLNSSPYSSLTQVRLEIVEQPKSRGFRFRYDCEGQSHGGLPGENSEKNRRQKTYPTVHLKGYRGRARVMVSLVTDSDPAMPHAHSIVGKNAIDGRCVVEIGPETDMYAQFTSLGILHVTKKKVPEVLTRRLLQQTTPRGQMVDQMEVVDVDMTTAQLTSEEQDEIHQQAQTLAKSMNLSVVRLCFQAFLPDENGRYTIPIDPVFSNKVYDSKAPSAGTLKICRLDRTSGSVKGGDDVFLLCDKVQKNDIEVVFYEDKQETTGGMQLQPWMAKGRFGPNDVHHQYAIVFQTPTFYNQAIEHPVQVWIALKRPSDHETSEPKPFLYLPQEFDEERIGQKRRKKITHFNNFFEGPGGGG

In another assay the target is GST-Hu-p50 (Homo sapiens, UniProt P19838 7-356).
Chain of GST-Hu-p50 (P19838 7-356): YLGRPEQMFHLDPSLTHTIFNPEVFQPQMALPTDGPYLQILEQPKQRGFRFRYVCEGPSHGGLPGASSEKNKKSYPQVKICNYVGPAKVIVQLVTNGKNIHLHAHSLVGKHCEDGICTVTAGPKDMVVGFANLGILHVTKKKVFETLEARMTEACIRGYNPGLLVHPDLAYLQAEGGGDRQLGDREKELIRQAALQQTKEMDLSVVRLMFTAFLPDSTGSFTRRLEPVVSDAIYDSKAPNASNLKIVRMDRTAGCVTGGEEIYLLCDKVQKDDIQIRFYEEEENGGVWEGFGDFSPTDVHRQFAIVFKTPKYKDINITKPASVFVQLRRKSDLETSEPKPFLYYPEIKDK

For “CCGATTAACATCAGGCATACCCCTGATGTTAATCGGGTCTTGATTCGCTTGACGCTGCTG”, the binding signal in the assay with GST-Ap-NF-kB RHD came to 1.96 z-score; in assay [1], 1.5 z-score; with GST-Co-NF-kB, 1.89 z-score; with GST-Dm-Relish it was 1.3 z-score; in the assay with GST-Aq-NF-kB it was 3.12 z-score; with GST-Hu-p50 it was 1.59 z-score.
For the sequence “CCGATTAACATCAAAAATTCACCTGATGTTAATCGGGTCTTGATTCGCTTGACGCTGCTG”, the binding signal came to 1.56 z-score with GST-Ap-NF-kB RHD; 2.59 z-score in assay [1]; 1.24 z-score with GST-Co-NF-kB; 5.78 z-score in the assay with GST-Dm-Relish; 2.74 z-score with GST-Aq-NF-kB; 4 z-score in the assay with GST-Hu-p50.
Turning to “CCGATTAACATCAGGGGGTTAAATGATGTTAATCGGGTCTTGATTCGCTTGACGCTGCTG”, the binding signal with GST-Ap-NF-kB RHD is 4.33 z-score; in assay [1] it was 4.07 z-score; with GST-Co-NF-kB, 3.62 z-score; with GST-Dm-Relish, 5.86 z-score; with GST-Aq-NF-kB, 4.49 z-score; with GST-Hu-p50 it was 4.29 z-score.
Take “CCGATTAACATCAATCCACCCCCTGATGTTAATCGGGTCTTGATTCGCTTGACGCTGCTG”: the binding signal is 3.95 z-score with GST-Ap-NF-kB RHD; 3.33 z-score in assay [1]; 4.65 z-score with GST-Co-NF-kB; 2.99 z-score with GST-Dm-Relish; 3.63 z-score with GST-Aq-NF-kB; 4.45 z-score with GST-Hu-p50.
With “CCGATTAACATCAGGCATCCCCCTGATGTTAATCGGGTCTTGATTCGCTTGACGCTGCTG”, the binding signal with GST-Ap-NF-kB RHD is 6.28 z-score; in assay [1] it was 5.13 z-score; with GST-Co-NF-kB it was 3.74 z-score; with GST-Dm-Relish it was 6.22 z-score; with GST-Aq-NF-kB, 6.35 z-score; with GST-Hu-p50 it was 5.3 z-score.
“CCGATTAACATCACACTCCCCCCTGATGTTAATCGGGTCTTGATTCGCTTGACGCTGCTG”: the binding signal was found to be 5.44 z-score with GST-Ap-NF-kB RHD; 4.08 z-score in assay [1]; 6.07 z-score with GST-Co-NF-kB; 3.37 z-score with GST-Dm-Relish; 3.93 z-score with GST-Aq-NF-kB; 5.38 z-score in the assay with GST-Hu-p50.
For the sequence “CCGATTAACATCAGAAGACCCCCTGATGTTAATCGGGTCTTGATTCGCTTGACGCTGCTG”, the binding signal was 5.66 z-score in the assay with GST-Ap-NF-kB RHD; 3.66 z-score in assay [1]; 1.79 z-score with GST-Co-NF-kB; 4.9 z-score with GST-Dm-Relish; 4.82 z-score with GST-Aq-NF-kB; 4.45 z-score with GST-Hu-p50.
“CCGATTAACATCAGGGGGTTGCATGATGTTAATCGGGTCTTGATTCGCTTGACGCTGCTG”: the binding signal in the assay with GST-Ap-NF-kB RHD came out at 5.29 z-score; in assay [1] it was 3.67 z-score; with GST-Co-NF-kB, 2.22 z-score; with GST-Dm-Relish it was 4.83 z-score; in the assay with GST-Aq-NF-kB, 4.08 z-score; with GST-Hu-p50, 5.29 z-score.
Regarding “CCGATTAACATCAAAAAGCCCCGTGATGTTAATCGGGTCTTGATTCGCTTGACGCTGCTG”, the binding signal with GST-Ap-NF-kB RHD worked out at 6.52 z-score; in assay [1], 8.2 z-score; in the assay with GST-Co-NF-kB, 1.43 z-score; with GST-Dm-Relish, 8.47 z-score; in the assay with GST-Aq-NF-kB it was 7.21 z-score; in the assay with GST-Hu-p50, 6.06 z-score.
For “CCGATTAACATCAAACGTTCCCCTGATGTTAATCGGGTCTTGATTCGCTTGACGCTGCTG”, the binding signal is 5.26 z-score with GST-Ap-NF-kB RHD; 5.7 z-score in assay [1]; 6.66 z-score with GST-Co-NF-kB; 3.29 z-score in the assay with GST-Dm-Relish; 4.66 z-score with GST-Aq-NF-kB; 4.03 z-score with GST-Hu-p50.
As to “CCGATTAACATCAAAACACCCCTTGATGTTAATCGGGTCTTGATTCGCTTGACGCTGCTG”, the binding signal amounted to 3.63 z-score with GST-Ap-NF-kB RHD; 2.54 z-score in assay [1]; 2 z-score in the assay with GST-Co-NF-kB; 4.19 z-score with GST-Dm-Relish; 4.03 z-score with GST-Aq-NF-kB; 4.32 z-score with GST-Hu-p50.
Regarding “CCGATTAACATCAGAAACCCCCATGATGTTAATCGGGTCTTGATTCGCTTGACGCTGCTG”, the binding signal worked out at 7.61 z-score in the assay with GST-Ap-NF-kB RHD; 6.32 z-score in assay [1]; 2.76 z-score with GST-Co-NF-kB; 8.35 z-score with GST-Dm-Relish; 5.97 z-score with GST-Aq-NF-kB; 6.52 z-score with GST-Hu-p50.
As for “CCGATTAACATCAGGGTAATTTATGATGTTAATCGGGTCTTGATTCGCTTGACGCTGCTG”, the binding signal in the assay with GST-Ap-NF-kB RHD was 4.07 z-score; in assay [1] it was 6.3 z-score; in the assay with GST-Co-NF-kB, 3.64 z-score; in the assay with GST-Dm-Relish, 3.68 z-score; with GST-Aq-NF-kB, 6.31 z-score; with GST-Hu-p50 it was 4.9 z-score.

The record behind these values is article PMC5700166.
